From PubChem BioAssay (NCI)
Compounds without any hit were thinned out: in the full panel of roughly 83,000, 20% have a hit.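 Testing used 96-well plates and a 48-hour single-concentration exposure. Example: -40 means 40% of the starting cells died.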 Unmarked numbers belong to inactive results. The source made the active and inactive calls. The calls were made as follows: active = growth percent below 10; inactive = the rest.

Assays:
Experiment in all cases: NCI-60 one-dose screen, 48 h (100 = growth as untreated, 0 = no growth, -100 = all killed)
Details in all cases: 10 µM unless noted
[1] = test system: SR leukemia
[2] = test system: RPMI-8226 leukemia
[3] = test system: OVCAR-8 ovarian
[4] = test system: OVCAR-5 ovarian
[5] = test system: OVCAR-4 ovarian
[6] = test system: SK-OV-3 ovarian
[7] = test system: IGROV1 ovarian
[8] = test system: OVCAR-3 ovarian
[9] = test system: HS 578T breast
[10] = test system: NCI/ADR-RES ovarian
[11] = test system: T-47D breast
[12] = test system: BT-549 breast
[13] = test system: MDA-MB-435 melanoma
[14] = test system: SW-620 colon
[15] = test system: MCF7 breast
[16] = test system: KM12 colon
[17] = test system: HCT-116 colon
[18] = test system: HCC-2998 colon

Row | Structure (SMILES) | growth [1] | growth [2] | growth [3] | growth [4] | growth [5] | growth [6] | growth [7] | growth [8] | growth [9] | growth [10] | growth [11] | growth [12] | growth [13] | growth [14] | growth [15] | growth [16] | growth [17] | growth [18]
1 | CN1C(=O)N(C)C2C1NN=c1s/c(=C\c3ccsc3)c(=O)n12 (configuration not stated) | 20.6% | 58% | 59.5% | 72.6% | 89.5% | 59.7% | 46.9% | 14.9% | 53.9% | 39.8% | 44.3% | 37% | -3.38% (active) | 26.6% | 15.2% | 18.9% |  | 
2 | CNC(=O)OC1C(O[C@H]2C[C@H]3[C@@H]4CC=C5C[C@@H](O)CC[C@]5(C)[C@H]4CC[C@]3(C)[C@H]2[C@H](C)C(=O)CCC(C)C)OCC(O)C1OC1OCC(O)C(O)C1OC(=O)c1ccc(OC)cc1 (some centres not stated) | 1.47% (active) | -25.5% (active) | 35.5% | 38.8% | 55.8% | -20.6% (active) | 28.3% | 62.7% | -5.93% (active) | 82.8% | 10.2% | 18.3% | -25.7% (active) | -37.2% (active) |  | 36.5% | 8.61% (active) | 
3 | COc1ccc(C(=O)OC2C(OC3C(O)COC(O[C@H]4C[C@H]5[C@@H]6CC=C7C[C@@H](O)CC[C@]7(C)[C@H]6CC[C@]5(C)[C@H]4[C@H](C)C(=O)CCC(C)C)C3OC(N)=O)OCC(O)C2O)cc1 (some centres not stated) | -14.1% (active) | -32.8% (active) | 25.3% | 36.3% | 44.1% | -37.2% (active) | 19.5% | 58.3% | -29.9% (active) | 86.2% | 1.19% (active) | -2.62% (active) | -63% (active) |  | -21.1% (active) | 27.4% | -7.43% (active) | 52.7%
4 | CC(C)(C)c1nn(-c2ccccc2)c2c1C(=O)CSC(c1ccc3c(c1)OCO3)N2 (configuration not stated) | 78.8% | 102% | 109% | 95.7% | 103% | 95.4% | 88.5% | 93.2% | 101% | 88.2% | 84.4% | 112% | 99.6% |  | 90.3% | 101% | 85.6% | 105%
5 | Cc1c2c(cc3c1[nH]c1ccccc13)C=NCC2 | 64.1% | 87% | 94.1% | 98.3% | 94% | 96.5% | 105% | 101% | 99.1% | 85.6% | 73.7% | 79.6% | 94.9% | 97% |  | 87% | 71.1% | 96.8%
6 | COc1cc(C2CC(c3ccc(Cl)cc3)=NN2C(C)=O)ccc1Oc1ccnc2cc(Cl)ccc12 (configuration not stated) | 76.4% | 87.3% | 26.8% | 81.2% | -23.8% (active) | 18.4% | 58.1% | 24% | 38.8% | 53.2% | 53.9% | 92% | 62% | 66.3% |  | 73.5% | 24.5% | 59.4%
7 | C=C1C(=O)O[C@H]2[C@H]1CC/C(COC(=O)NCc1ccc(Cn3c(=O)sn(CCCl)c3=O)cc1)=C\CC[C@@]1(C)O[C@@H]21 | 5.35% (active) | 2.37% (active) | 92.1% | 109% | 60.6% | 85.3% | 47.7% | -26.2% (active) | 97.1% | 113% | 3.07% (active) | 59.4% | 79.4% | -20.3% (active) |  | 95.2% | -61.7% (active) | 120%
8 | COc1ccc(-c2nc(SCCC(C)C)nc(Nc3ccc(C(=O)O)cc3)c2C#N)cc1 | 77.3% | 62.9% | 93.9% | 105% | 89.2% | 109% | 110% | 97.5% | 94.2% | 102% | 71.7% | 82.6% | 99.3% |  | 80.5% | 86.3% | 84.4% | 104%
9 | CCOC(=O)C1OC2(CCCC2)OC1C(=O)OCC (configuration not stated) | 104% | 84.8% | 108% | 110% | 118% | 105% | 96.6% | 122% | 105% | 117% | 98.4% | 98.9% | 112% | 113% |  | 104% | 98% | 104%
10 | O=c1c2cc(Cl)ccc2oc2ccc(OCCCCCN3CCCCC3)cc12 | 7.54% (active) | 38% | 55.1% | 75.4% | 80.6% | 98.3% | 72% | 67.1% | 80.5% | 71% | 60.1% | 64.6% | -24% (active) |  | 56.5% | 65% | 11.5% | 74.7%
11 | O=C(/C=C/c1ccccc1Br)c1cccc(OCCCCOc2cccc(C(=O)/C=C/c3ccccc3Br)c2)c1 | 31.8% | -11.7% (active) | 102% | 105% | 101% | 104% | 92.4% | 108% | 102% | 102% | 75.4% | 104% | 97% |  | 28.1% | 101% | 16.4% | 109%
12 | C=C1C(=O)O[C@H]2[C@H]1CC/C(COC(=O)NCc1[nH]nc3ccccc13)=C\CC[C@@]1(C)O[C@@H]21 | 4.38% (active) | -10.2% (active) | 35.3% | 58.5% | 67.9% | 75.6% | -20.8% (active) | 5.37% (active) | 62.5% | 85.7% | 37.4% | 24.3% | 37.3% | -28.9% (active) |  | 55.8% | -80.7% (active) | 87.5%
13 | CCOC(=O)c1cc(N)nc2ccccc12 | 102% | 106% | 108% | 109% | 109% | 101% | 120% | 109% | 82.7% | 104% | 93.7% | 105% | 108% | 91.8% |  | 98.4% | 102% | 111%
14 | CC(=O)O[C@@H]1CC2C(C)(C)CCCC2(C)C2=C1C(=O)C(C(C)C)=CC2=O (some centres not stated) | -0.431% (active) | 2.06% (active) | -2.03% (active) | -45.4% (active) | 13.4% | 17.2% | 7.5% (active) | 0.0354% (active) | 9.38% (active) | 15.9% | -7.86% (active) | -13% (active) | -28.1% (active) |  | 3.73% (active) | -48.7% (active) | -24.4% (active) | -60% (active)
15 | N=C(N)c1ccc(-c2ccc(-c3cccs3)s2)cc1F | -23.8% (active) | -48.1% (active) | -44.4% (active) | -83.6% (active) | -59.1% (active) | -100% (active) | -70.6% (active) | -77.2% (active) | -28.1% (active) | -57.4% (active) | -63.7% (active) | -80.6% (active) | -81.5% (active) | -62.8% (active) |  | -76.8% (active) | -47.2% (active) | -81.2% (active)
16 | COc1ccc2nc(C)cc(Sc3nc4ccccc4s3)c2c1 | -48% (active) | -39.5% (active) | 36.5% | 61.2% | 25.8% | 80.5% | 22.2% | 22.2% | 62.1% | 29.1% | 32.5% | -11.8% (active) | 17.2% | 31.3% |  | 50.5% | 24.5% | 73.8%
17 | COc1cc(C2CC(c3ccc(Cl)cc3)=NN2C=O)ccc1Oc1ccnc2cc(Cl)ccc12 (configuration not stated) | 63.2% | 65.1% | 44.6% | 92.7% | 28.1% | 60% | 97% | 73.4% | 35.5% | 76.6% | 56.4% | 94.7% | 73.3% |  | 53.4% | 76.2% | 49.2% | 72.8%
